Assay results as given in paper PMC12136788.
Positions count from the first letter of the chain named. In all, about 24,000 sequences were measured (“enrichment r”: median about 0.99, highest 2% from about 3.7 on). The sample as a whole holds a higher share of the highest values than the screen did.

T1: UNK ZnF1-3 (human, UniProt Q9C0B0 31-174)
T1 sequence: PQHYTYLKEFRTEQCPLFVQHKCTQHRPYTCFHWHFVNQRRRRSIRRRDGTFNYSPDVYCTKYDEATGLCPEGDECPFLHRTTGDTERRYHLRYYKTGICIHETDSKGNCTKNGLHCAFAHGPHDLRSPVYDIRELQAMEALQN

B1: chr2:216981417:216981418:+_ENSG00000079246_ENST00000392132|hu_hu|hu_hu_hu_mus_True|48_48 (ssRNA)
RNA: GGGAGUUCUACAGUCCGACGAUCCUGAUACUGGUCCUUGCCAGCAAGGGCAUUAUCAGUGCCAUCUGUGCCAUAGAGGACUAACGCAAUCUCAUCCUUGCUCUCCGAAAAUACCUGUCGUUGGACAAACAUAGUCAUCACUUUCAACAGAGGAUUGAGCAUCA
B2: 132431906_132432936_2116_CDS_ENSG00000170606_ENST00000304858|human|control|control (ssRNA)
RNA: GGGAGUUCUACAGUCCGACGAUCUCUCAUUUCAUACACAUAUUCCUCCACUGCGUUCUUAGCAUCAUUCCGCUCCUUCUCCAGUUUAUCCUGCAUGAUCAUCUUACCCUCAUUUUCAAUGUACAAGUUGAGCAUCUCUCUGUCCAACAGAGGAUUGAGCAUCA
B3: 96523144_96524318_649_CDS_ENSMUSG00000031751_ENSMUST00000053766|mouse|control|control (ssRNA)
RNA: GGGAGUUCUACAGUCCGACGAUCGGAAAGGUAUUCAAAUCUGUCUUUGCAGAGCUGAACCAUCAGAUGCAGGAAGACAAGUCCAGCAAACCAGAGGCACCACAUCACCACUUCCUCCACAGUCUGGACAUUCAGCACUCCAAACAACAGAGGAUUGAGCAUCA
B4: chr18:33606911:33606912:-_ENSG00000141425_ENST00000399022|hu_mus|FALSE|FALSE (ssRNA)
RNA: GGGAGUUCUACAGUCCGACGAUCUUCCAAUUUAUGUUCUUUCUCUGCAAGGGCUUCCUUUUGACAACGAAGAAAAUCUGCUAACAUUCGGGUGAGUUGCUUUCUAUCAUCUAUUUCUGCCGCCAGUCUGCCAUUAUAAUCUGCCAACAGAGGAUUGAGCAUCA
B5: chr12:48362563:48362564:+_ENSG00000134291_ENST00000256686|hu_hu|hu_hu_hu_mus_False|58_88 (ssRNA)
RNA: GGGAGUUCUACAGUCCGACGAUCUCCGUCAAGCCCUUCGAUAGACCCAUAGACUCUAAACUGUAAUCACUUUGUAUUUCUAAAAAAAAGAAACGCCAAAAACUUUCCAAAAAGCGGGGGUGGGGUGAGGCGGGAGGGGGAGGUCAACAGAGGAUUGAGCAUCA
B6: 419052_420092_3597_CDS_ENSG00000073614_ENST00000399788|human|control|control (ssRNA)
RNA: GGGAGUUCUACAGUCCGACGAUCUUCUAUUAGUUCUUUUACUUUUUUCCUCCUAUUUUUGCCACUCCCAUAUACACCAAUGUCGGUCCGGGGGCUCAGCACCUGUAACAAUGUAUGGCUAGAAUUCUUCUUAAGAAACGUCCGCAACAGAGGAUUGAGCAUCA
B7: chr7:888068:888069:+_ENSG00000164828_ENST00000456758|hu_hu|motif|central (ssRNA)
RNA: GGGAGUUCUACAGUCCGACGAUCUUGAACUAAAAAUGAUGAAAAAGAUGAUGCAGUGUAUCUGGCCAGCCACAAAAUCCGGUUCACGUAGAAAGACGCACCGCAUUUUUGAUUCCUGUCCCUAGAAUAAACUCUCGACACGGGCAACAGAGGAUUGAGCAUCA
B8: chr19:40639365:40639366:-_ENSMUSG00000025007_ENSMUST00000025979|mus_mus|motif|central (ssRNA)
RNA: GGGAGUUCUACAGUCCGACGAUCGGCUGCCACCUGGGGUAGACAGUCAGGGCGAGACUCAAAGAUCACCAGUAAAACACCGGUUGGGACAGUCACUUGUUCUAACUCCAGGUUUUUGGCAAUCCGAGUCCGGCGCAGGACGCGCAACAGAGGAUUGAGCAUCA
B9: chr2:168997265:168997266:-_ENSG00000198648_ENST00000355999|hu_mus|motif|central (ssRNA)
RNA: GGGAGUUCUACAGUCCGACGAUCUUUAUUCCGUGUAACAUCACCCCCUGUGGCUAAGAAUGCGCUUACUCCAAAAUCUGCGGUUUGUACUGAGCCAUCCUCACCCAGAAGAAUAUUUCCAGCUUUCAAAUCCCUAUGGAUCUGCAACAGAGGAUUGAGCAUCA
B10: chr1:229631779:229631780:-_ENSG00000069248_ENST00000261396|hu_hu|motif|central (ssRNA)
RNA: GGGAGUUCUACAGUCCGACGAUCUAAUUCCCAUUUACUGAUGUUUGAACUCGUCAGGCUAUAAAAGCUUGAUCUCUCUCGGUCCCAGAGAACACUUGAAAGUGUGAGAUCACUACUAGGAGAUAAAAUUCCAAAAAGAGAAGACAACAGAGGAUUGAGCAUCA
B11: chr2:202488911:202488912:-_ENSG00000155755_ENST00000286196|hu_mus|hu_hu_hu_mus_False|8_8 (ssRNA)
RNA: GGGAGUUCUACAGUCCGACGAUCAUUGAAACAUUUUUCAUAAUCUCCAGUAGCAUUUCAGCAUUAUGUAACAAAAGCUCAAUUGUAAAUACAUGUAUCUUAUAAAAAUACACUUAAAAACACGAGUAAAAAUGGGAGGCGCCACAACAGAGGAUUGAGCAUCA
B12: chr2:202488911:202488912:-_ENSG00000155755_ENST00000286196|hu_mus|hu_hu_hu_mus_False|8_18 (ssRNA)
RNA: B11 RNA with A118U, A119U, C120U, C122A, G123A, G125A, U126C
B13: chr2:202488911:202488912:-_ENSG00000155755_ENST00000286196|hu_mus|hu_hu_hu_mus_False|18_48 (ssRNA)
RNA: GGGAGUUCUACAGUCCGACGAUCAUUGAAACAUUUUUCAUAAUCUCCAGUAGCAUUUCAGCAUUAUGUAACAAAAGCUCAAUUGUAAAUACACAUGUCUUAUAAAAAUACACUUAAAUUUAAAAACGGGGAGCGCAGGCGCCACAACAGAGGAUUGAGCAUCA
B14: chr19:47150976:47150977:-_ENSG00000197380_ENST00000391916|hu_hu|motif|central (ssRNA)
RNA: GGGAGUUCUACAGUCCGACGAUCACUGGGGAGUCACCAUCGUCAUAAUAAAUACAGUAAUUUUAAAAAAGAAAAAAAAUACGGGAUUGGAACAGCUGAGGGUCAUCAGGCUUCCCCCAUUCCCUCUCACAGGGAGUGGGGGUCCAACAGAGGAUUGAGCAUCA
B15: chr2:27806210:27806211:+_ENSMUSG00000026837_ENSMUST00000028280|mus_mus|FALSE|FALSE (ssRNA)
RNA: GGGAGUUCUACAGUCCGACGAUCUGUGGUUUCUCUGGCAGCUUCCACUGGCUUCUGAGUAGGGGCAGGCUCCUUUCCCGGGUCUUCAGGGUCUUCAUAAUAUGGAUACUCAUAGUAAUAGGUCUCACCCUCUCCUUCUGGGUACAACAGAGGAUUGAGCAUCA
B16: chr2:202488911:202488912:-_ENSG00000155755_ENST00000286196|hu_mus|hu_hu_hu_mus_False|1_18 (ssRNA)
RNA: B13 RNA with C93U, A94G, G96A, G137C, G138A, C139A, G140A, C141U, C142A, A143C

Target: T1, UNK ZnF1-3
Assay: nsRBNS (natural sequence RNA bind-n-seq); RBNS binding buffer (assumed for nsRBNS): 25 mM Tris pH 7.5, 150 mM KCl, 3 mM MgCl2, 0.01% Triton X-100, 500 ug/ml BSA, 20 U/ml SUPERase-In, 4 C; UNK is unkempt and MSI1 is Musashi-1; names of the RNAs are library labels; protein concentration not given here; high values mean tight binding

Binder | binding signal
B1 | 0.666 enrichment R
B2 | 0.774 enrichment R
B3 | 2.02 enrichment R
B4 | 0.802 enrichment R
B5 | 1.85 enrichment R
B6 | 0.677 enrichment R
B7 | 1.34 enrichment R
B8 | 1.58 enrichment R
B9 | 0.927 enrichment R
B10 | 1.07 enrichment R
B11 | 0.957 enrichment R
B12 | 6.76 enrichment R
B13 | 3.69 enrichment R
B14 | 6.05 enrichment R
B15 | 0.892 enrichment R
B16 | 3.65 enrichment R
